These results are taken from paper PMC7862700, “An all-to-all approach to the identification of sequence-specific readers for epigenetic DNA modifications on cytosine”.

Common to all, as to assay: DAPPL (digital affinity profiling via proximity ligation, sequencing); 10 mM Tris-HCl pH 7.5, 50 mM NaCl, 1 mM DTT, 4% glycerol, room temperature, 30 min; GST-TFs on glutathione beads, 16-mer random dsDNA library, 0.1% formaldehyde crosslink after washing; high values mean tight binding
The target in assay [1] is T1, FLI1 (Homo sapiens, UniProt Q01543 1-452).
T1 sequence: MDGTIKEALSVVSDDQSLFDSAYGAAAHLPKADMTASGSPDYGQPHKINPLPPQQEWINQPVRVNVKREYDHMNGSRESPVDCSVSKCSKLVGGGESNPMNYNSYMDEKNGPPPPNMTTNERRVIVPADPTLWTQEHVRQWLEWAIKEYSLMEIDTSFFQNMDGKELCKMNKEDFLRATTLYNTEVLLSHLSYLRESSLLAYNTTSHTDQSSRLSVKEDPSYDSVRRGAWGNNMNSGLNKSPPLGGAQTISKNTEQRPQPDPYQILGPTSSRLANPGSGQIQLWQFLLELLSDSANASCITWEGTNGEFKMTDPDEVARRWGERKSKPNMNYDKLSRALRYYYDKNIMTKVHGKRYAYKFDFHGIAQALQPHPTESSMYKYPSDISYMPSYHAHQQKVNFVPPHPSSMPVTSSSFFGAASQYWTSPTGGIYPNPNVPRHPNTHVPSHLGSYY
The following applies: protein: recombinant; tags: N-terminal GST; dsDNA, one strand shown. In short, it runs like this:
(§1)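 Yeast served to express human transcription factors as GST fusions, which were then captured on glutathione beads and labelled with DNA barcodes. Pooled with a tag-only sample, they were incubated with 200 nmole of a 16-mer random double-stranded DNA library for 30 min at room temperature in Tris/NaCl/DTT/glycerol buffer, washed, crosslinked with 0.1% formaldehyde, ligated by proximity, amplified by PCR and sequenced. Dividing each hexamer's read frequency for a factor by its frequency for the tag-only sample gives the binding signal.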

The target in assay [2] is T2, ELK1 (Homo sapiens, UniProt P19419 1-428).
T2 sequence: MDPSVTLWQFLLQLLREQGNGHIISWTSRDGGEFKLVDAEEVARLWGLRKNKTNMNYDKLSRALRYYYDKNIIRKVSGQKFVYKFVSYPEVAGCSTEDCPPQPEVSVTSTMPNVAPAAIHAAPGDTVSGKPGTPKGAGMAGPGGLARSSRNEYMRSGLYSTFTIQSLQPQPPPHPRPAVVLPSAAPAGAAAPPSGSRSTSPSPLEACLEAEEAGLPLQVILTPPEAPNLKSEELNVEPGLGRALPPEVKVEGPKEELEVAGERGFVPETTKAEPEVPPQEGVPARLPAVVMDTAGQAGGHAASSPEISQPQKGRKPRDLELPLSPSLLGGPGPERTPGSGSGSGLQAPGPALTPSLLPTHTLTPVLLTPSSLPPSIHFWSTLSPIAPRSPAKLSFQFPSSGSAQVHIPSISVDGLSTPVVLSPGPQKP
The following applies: protein: recombinant; tags: N-terminal GST; dsDNA, one strand shown. An outline of the steps: as §1

Assay [3] has as its target T3, GABPA (Homo sapiens, UniProt Q06546 1-454).
T3 sequence: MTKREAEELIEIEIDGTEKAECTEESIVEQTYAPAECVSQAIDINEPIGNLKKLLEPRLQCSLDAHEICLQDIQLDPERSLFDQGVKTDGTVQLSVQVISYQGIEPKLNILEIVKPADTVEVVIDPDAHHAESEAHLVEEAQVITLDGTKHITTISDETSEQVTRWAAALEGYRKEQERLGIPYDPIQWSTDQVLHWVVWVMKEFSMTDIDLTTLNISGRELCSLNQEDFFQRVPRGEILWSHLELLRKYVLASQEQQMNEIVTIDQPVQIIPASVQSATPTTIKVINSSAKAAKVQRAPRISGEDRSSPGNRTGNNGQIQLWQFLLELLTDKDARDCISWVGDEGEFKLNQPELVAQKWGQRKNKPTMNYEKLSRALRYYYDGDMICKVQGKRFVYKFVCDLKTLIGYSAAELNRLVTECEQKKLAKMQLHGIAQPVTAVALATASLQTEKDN
As to conditions: protein: recombinant; tags: N-terminal GST; dsDNA, one strand shown. In short, it runs like this:
as §1

For assay [4], the target named is T4, ERG (Homo sapiens, UniProt P11308 1-479).
T4 sequence: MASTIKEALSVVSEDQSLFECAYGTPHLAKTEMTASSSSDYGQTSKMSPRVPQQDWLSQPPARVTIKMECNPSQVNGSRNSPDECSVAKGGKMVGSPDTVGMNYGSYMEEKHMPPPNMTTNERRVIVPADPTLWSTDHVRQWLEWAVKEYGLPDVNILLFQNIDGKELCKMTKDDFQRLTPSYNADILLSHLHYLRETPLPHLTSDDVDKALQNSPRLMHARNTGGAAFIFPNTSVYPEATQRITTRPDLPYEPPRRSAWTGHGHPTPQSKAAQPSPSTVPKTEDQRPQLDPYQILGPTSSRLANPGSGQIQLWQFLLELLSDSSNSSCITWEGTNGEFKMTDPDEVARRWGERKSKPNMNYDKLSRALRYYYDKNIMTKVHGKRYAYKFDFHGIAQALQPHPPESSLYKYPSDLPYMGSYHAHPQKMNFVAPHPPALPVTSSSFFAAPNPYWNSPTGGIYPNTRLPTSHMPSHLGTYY
The following applies: protein: recombinant; tags: N-terminal GST; dsDNA, one strand shown. An outline of the steps: as §1

In assay [5] the target is ELF1 (Homo sapiens, UniProt P32519 1-619). As to conditions: protein: recombinant; tags: N-terminal GST; dsDNA, one strand shown. An outline of the steps:
as §1

Assay [6] addresses T5, EHF (Homo sapiens, UniProt Q9NZC4 1-300).
T5 sequence: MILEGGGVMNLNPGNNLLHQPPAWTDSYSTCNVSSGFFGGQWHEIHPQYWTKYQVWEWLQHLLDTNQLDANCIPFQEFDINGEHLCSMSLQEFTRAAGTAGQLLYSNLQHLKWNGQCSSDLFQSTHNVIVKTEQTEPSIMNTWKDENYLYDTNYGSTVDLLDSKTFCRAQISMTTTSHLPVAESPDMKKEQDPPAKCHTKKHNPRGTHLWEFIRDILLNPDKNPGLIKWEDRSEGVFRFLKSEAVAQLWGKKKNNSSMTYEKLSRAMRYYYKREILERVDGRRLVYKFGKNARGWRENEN
The following applies: protein: recombinant; tags: N-terminal GST; dsDNA, one strand shown. An outline of the steps: as §1

Assay [7] deals with SPI1 (Homo sapiens, UniProt P17947 1-270). The following applies: protein: recombinant; tags: N-terminal GST; dsDNA, one strand shown. In short, it runs like this: as §1
Assay [8] addresses SPIB (Homo sapiens, UniProt Q01892 1-262). The following applies: protein: recombinant; tags: N-terminal GST; dsDNA, one strand shown. In short, it runs like this: as §1
The target in assay [9] is T6, ELK3 (Homo sapiens, UniProt P41970 1-407).
T6 sequence: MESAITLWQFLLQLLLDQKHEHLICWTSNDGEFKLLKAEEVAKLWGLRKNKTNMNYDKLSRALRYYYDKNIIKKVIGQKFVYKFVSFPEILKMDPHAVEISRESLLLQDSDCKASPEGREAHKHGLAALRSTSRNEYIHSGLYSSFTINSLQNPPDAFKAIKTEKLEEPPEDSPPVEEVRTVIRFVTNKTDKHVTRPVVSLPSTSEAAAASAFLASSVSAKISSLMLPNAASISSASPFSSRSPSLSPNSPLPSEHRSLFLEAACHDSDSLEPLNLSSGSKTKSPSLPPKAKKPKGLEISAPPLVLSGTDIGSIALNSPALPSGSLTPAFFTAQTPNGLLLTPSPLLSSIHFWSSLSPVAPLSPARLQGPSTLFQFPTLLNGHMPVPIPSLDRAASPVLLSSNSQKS
As to conditions: protein: recombinant; tags: N-terminal GST; dsDNA, one strand shown. In short, it runs like this:
as §1

In assay [10] the target is T7, FEV (Homo sapiens, UniProt Q99581 1-238).
T7 sequence: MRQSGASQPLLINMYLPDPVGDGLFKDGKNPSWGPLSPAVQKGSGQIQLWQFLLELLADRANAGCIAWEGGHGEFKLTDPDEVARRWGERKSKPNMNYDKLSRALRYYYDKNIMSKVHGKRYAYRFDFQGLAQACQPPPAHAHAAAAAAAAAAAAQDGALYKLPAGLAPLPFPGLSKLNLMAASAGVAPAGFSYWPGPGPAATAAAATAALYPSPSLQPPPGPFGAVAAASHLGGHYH
The following applies: protein: recombinant; tags: N-terminal GST; dsDNA, one strand shown. An outline of the steps:
as §1

In assay [11] the target is ETV5 (Homo sapiens, UniProt P41161 1-510). The following applies: protein: recombinant; tags: N-terminal GST; dsDNA, one strand shown. In short, it runs like this:
as §1

Assay [12] has as its target HSF1 (Homo sapiens, UniProt Q00613 1-529). The following applies: protein: recombinant; tags: N-terminal GST; chain copies: 3; dsDNA, one strand shown. In short, it runs like this: as §1
The target in assay [13] is T8, SPIC (Homo sapiens, UniProt Q8N5J4 1-248).
T8 sequence: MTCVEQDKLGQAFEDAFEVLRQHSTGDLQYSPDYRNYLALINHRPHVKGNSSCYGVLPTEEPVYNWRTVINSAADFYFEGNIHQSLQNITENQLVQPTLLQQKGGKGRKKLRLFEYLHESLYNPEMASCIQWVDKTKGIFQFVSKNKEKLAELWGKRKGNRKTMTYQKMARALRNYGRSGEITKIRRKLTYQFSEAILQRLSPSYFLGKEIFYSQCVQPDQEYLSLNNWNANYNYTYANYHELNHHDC
As to conditions: protein: recombinant; tags: N-terminal GST; dsDNA, one strand shown. In short, it runs like this:
as §1

For assay [14], the target named is ELF4 (Homo sapiens, UniProt Q99607 1-663). As to conditions: protein: recombinant; tags: N-terminal GST; dsDNA, one strand shown. An outline of the steps: as §1
The target of assay [15] is T9, ELK4 (Homo sapiens, UniProt P28324-2 1-405).
T9 sequence: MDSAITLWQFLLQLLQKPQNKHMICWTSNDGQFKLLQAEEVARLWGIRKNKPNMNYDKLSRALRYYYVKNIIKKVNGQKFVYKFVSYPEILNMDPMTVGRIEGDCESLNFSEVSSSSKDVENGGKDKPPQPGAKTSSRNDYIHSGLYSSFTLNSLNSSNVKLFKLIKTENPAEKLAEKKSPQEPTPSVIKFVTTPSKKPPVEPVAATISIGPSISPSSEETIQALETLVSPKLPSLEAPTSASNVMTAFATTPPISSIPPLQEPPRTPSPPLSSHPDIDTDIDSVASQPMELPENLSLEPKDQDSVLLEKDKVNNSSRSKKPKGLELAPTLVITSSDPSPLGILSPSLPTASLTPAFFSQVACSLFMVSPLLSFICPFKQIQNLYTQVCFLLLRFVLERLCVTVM
As to conditions: protein: recombinant; tags: N-terminal GST; dsDNA, one strand shown. An outline of the steps:
as §1

In assay [16] the target is T10, ETV2 (Homo sapiens, UniProt O00321 1-342).
T10 sequence: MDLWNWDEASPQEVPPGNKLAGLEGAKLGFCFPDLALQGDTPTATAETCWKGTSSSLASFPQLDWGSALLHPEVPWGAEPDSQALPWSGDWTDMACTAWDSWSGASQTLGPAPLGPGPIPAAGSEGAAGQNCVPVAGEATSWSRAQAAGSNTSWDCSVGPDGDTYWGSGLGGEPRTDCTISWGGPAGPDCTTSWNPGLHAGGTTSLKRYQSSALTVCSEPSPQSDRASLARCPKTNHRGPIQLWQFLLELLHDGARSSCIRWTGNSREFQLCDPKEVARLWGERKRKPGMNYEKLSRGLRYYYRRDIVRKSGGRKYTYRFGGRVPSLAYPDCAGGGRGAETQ
As to conditions: protein: recombinant; tags: N-terminal GST; dsDNA, one strand shown. In short, it runs like this:
as §1

Assay [17] has as its target T11, ELF3 (Homo sapiens, UniProt P78545 1-371).
T11 sequence: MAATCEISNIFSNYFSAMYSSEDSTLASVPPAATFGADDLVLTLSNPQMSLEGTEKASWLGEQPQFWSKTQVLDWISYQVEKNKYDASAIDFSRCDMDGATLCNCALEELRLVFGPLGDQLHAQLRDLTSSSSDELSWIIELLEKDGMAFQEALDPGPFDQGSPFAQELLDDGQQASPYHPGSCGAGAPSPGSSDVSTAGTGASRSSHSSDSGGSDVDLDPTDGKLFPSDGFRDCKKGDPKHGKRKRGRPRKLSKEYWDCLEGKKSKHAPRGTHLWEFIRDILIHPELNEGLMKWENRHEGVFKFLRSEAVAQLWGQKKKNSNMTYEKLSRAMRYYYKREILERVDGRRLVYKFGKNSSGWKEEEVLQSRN
As to conditions: protein: recombinant; tags: N-terminal GST; dsDNA, one strand shown. In short, it runs like this:
as §1

In assay [18] the target is CRX (Homo sapiens, UniProt O43186 1-299). As to conditions: protein: recombinant; tags: N-terminal GST; dsDNA, one strand shown. In short, it runs like this: as §1
Assay [19] deals with ETV1 (Homo sapiens, UniProt P50549 1-477). As to conditions: protein: recombinant; tags: N-terminal GST; dsDNA, one strand shown. In short, it runs like this: as §1
Chain of ETV1 (P50549 whole entry): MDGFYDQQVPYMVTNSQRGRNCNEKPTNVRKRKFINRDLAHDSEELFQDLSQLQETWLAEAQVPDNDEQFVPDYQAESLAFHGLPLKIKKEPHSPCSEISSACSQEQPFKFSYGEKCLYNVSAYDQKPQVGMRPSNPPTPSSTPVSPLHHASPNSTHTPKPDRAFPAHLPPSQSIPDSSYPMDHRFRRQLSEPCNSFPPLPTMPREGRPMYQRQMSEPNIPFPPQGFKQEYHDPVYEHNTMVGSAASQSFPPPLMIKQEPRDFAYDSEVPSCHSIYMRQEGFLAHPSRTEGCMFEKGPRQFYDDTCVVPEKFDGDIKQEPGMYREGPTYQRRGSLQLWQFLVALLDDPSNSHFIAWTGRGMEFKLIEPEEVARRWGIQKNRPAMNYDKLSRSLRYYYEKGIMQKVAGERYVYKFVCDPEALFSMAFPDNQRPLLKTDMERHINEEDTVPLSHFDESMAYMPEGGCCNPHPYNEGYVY

Chain of ETV5 (P41161 whole entry): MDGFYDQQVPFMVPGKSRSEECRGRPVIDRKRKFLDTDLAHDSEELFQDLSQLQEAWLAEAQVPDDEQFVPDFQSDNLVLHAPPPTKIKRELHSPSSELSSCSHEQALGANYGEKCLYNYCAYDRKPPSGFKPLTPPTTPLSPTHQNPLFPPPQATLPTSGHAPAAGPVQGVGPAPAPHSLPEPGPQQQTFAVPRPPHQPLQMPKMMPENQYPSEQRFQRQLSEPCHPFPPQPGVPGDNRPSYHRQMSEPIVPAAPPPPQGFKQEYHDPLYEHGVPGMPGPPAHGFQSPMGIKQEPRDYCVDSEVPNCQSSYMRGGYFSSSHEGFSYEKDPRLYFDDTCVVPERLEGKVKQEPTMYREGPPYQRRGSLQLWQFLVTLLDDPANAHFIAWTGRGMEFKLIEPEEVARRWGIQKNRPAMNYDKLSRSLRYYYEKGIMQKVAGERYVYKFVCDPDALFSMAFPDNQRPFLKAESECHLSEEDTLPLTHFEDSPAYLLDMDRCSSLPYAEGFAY
Chain of CRX (O43186 whole entry): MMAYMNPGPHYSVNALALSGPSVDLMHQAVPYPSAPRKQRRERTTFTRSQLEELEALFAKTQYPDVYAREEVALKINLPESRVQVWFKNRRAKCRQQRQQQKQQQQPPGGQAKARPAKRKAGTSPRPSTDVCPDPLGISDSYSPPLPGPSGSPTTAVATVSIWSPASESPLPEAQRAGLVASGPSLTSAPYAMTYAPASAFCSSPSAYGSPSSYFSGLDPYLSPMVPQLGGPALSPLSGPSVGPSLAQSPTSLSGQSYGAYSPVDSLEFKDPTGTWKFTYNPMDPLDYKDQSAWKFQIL
Chain of ELF1 (P32519 whole entry): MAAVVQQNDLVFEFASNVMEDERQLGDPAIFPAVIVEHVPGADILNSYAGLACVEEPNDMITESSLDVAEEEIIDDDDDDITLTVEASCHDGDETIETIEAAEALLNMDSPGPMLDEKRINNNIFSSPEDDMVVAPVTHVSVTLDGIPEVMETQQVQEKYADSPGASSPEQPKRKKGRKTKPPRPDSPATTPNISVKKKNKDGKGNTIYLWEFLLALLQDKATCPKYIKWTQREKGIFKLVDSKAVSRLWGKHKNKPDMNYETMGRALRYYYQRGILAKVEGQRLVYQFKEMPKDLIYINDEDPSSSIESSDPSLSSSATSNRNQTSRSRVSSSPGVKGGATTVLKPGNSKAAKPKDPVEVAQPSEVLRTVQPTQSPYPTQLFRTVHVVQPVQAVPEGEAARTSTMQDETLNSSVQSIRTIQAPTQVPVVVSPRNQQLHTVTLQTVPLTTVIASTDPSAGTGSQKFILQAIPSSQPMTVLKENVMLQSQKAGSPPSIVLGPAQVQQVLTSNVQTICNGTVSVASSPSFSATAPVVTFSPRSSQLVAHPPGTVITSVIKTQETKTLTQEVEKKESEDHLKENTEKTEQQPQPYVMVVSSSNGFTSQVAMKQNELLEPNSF
Chain of SPIB (Q01892 whole entry): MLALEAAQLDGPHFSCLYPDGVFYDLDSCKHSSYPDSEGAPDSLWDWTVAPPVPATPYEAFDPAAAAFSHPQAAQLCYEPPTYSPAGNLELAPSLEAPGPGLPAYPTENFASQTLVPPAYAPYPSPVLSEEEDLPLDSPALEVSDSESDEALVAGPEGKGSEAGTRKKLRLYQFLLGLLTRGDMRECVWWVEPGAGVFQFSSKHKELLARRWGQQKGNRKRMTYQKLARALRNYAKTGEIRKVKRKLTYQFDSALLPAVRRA
Chain of ELF4 (Q99607 whole entry): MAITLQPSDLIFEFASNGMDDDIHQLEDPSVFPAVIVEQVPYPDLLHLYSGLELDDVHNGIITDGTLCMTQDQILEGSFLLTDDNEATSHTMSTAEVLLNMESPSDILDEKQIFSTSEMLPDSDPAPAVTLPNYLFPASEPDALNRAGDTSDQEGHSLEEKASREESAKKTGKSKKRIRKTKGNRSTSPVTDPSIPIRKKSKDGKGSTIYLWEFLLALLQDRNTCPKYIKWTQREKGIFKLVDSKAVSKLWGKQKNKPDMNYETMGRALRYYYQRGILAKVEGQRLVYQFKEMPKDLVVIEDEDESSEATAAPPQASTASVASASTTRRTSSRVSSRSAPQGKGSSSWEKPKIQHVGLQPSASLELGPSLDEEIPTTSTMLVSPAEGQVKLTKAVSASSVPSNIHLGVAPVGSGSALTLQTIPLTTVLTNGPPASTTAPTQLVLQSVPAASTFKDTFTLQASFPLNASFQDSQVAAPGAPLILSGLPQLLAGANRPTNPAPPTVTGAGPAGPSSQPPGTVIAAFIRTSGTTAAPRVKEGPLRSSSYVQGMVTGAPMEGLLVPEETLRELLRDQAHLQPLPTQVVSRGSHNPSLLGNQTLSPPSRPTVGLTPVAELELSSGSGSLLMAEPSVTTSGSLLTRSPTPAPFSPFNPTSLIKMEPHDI
Chain of HSF1 (Q00613 whole entry): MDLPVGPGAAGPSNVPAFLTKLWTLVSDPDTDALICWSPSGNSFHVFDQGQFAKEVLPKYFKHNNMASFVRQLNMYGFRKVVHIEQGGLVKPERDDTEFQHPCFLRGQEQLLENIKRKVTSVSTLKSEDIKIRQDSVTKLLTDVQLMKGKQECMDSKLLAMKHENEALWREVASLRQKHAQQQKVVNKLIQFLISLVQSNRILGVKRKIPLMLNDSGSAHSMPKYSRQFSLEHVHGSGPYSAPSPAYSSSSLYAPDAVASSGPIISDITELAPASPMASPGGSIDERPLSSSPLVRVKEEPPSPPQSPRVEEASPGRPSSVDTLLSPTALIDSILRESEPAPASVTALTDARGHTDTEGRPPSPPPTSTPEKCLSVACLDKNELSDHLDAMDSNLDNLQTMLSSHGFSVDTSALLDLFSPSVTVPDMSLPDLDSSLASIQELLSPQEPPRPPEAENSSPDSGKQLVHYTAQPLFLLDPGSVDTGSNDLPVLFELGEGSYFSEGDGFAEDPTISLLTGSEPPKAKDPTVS

AATGAA: the binding signal in assay [1] was 1.11 fold enrichment (6-mer frequency, TF over GST control); in assay [2], 1.1 fold enrichment (6-mer frequency, TF over GST control); in assay [3], 1.22 fold enrichment (6-mer frequency, TF over GST control); in assay [4], 1.21 fold enrichment (6-mer frequency, TF over GST control); in assay [5] it was 1.15 fold enrichment (6-mer frequency, TF over GST control); in assay [6], 1.18 fold enrichment (6-mer frequency, TF over GST control). Besides, the binding signal was 1.24 fold enrichment (6-mer frequency, TF over GST control) in [7]; 1.2 fold enrichment (6-mer frequency, TF over GST control) in assay [8]; 1.26 fold enrichment (6-mer frequency, TF over GST control) in assay [9]; 1.11 fold enrichment (6-mer frequency, TF over GST control) in assay [10]; 1.16 fold enrichment (6-mer frequency, TF over GST control) in assay [11]; 1.12 fold enrichment (6-mer frequency, TF over GST control) in assay [12]. Besides, the binding signal is 1.26 fold enrichment (6-mer frequency, TF over GST control) in assay [13]; 1.2 fold enrichment (6-mer frequency, TF over GST control) in [14]; 1.24 fold enrichment (6-mer frequency, TF over GST control) in assay [15]; 1.08 fold enrichment (6-mer frequency, TF over GST control) in assay [16]; 1.24 fold enrichment (6-mer frequency, TF over GST control) in assay [17]; 1.03 fold enrichment (6-mer frequency, TF over GST control) in assay [18]. Moreover, the binding signal in assay [19] is 1.17 fold enrichment (6-mer frequency, TF over GST control).
